This note sets out measurements from PubChem BioAssay (NCI).

Experiment in all cases: NCI-60 one-dose screen, 48 h (100 = growth as untreated, 0 = no growth, -100 = all killed)
Details in all cases: 10 µM unless noted

The test system of test [1] is SN12C renal.
For test [2], the system named is UO-31 renal.
Test [3] relates to TK-10 renal.
The subject of test [4] is ACHN renal.
Test [5] has as its system CAKI-1 renal.
The subject of test [6] is A498 renal.
Test [7] has as its system CCRF-CEM leukemia.
Test [8] concerns MOLT-4 leukemia.
The subject of test [9] is SR leukemia.
Test [10] has as its system RPMI-8226 leukemia.
Test [11] concerns OVCAR-8 ovarian.
The test system of test [12] is OVCAR-5 ovarian.
Test [13] deals with OVCAR-4 ovarian.
Test [14] relates to IGROV1 ovarian.
The subject of test [15] is OVCAR-3 ovarian.
The test system of test [16] is HS 578T breast.
For test [17], the system named is NCI/ADR-RES ovarian.
The subject of test [18] is SK-OV-3 ovarian.

Structures are written as SMILES. This is part of a sample that, as a whole, favours compounds with a hit. Of some 83,000 tested, about 20% had one in any assay.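 Treatment: one concentration, 48 hours, 96-well format. Scoring: percent growth, with anything below 10 considered active.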 Unmarked numbers belong to inactive results. Active and inactive are the calls of the source.

Consider `CCCCNc1ccc2c3c1cccc3c(=O)n1c3ccccc3nc21`, for which the growth is 90.9% in test [1]; 58.6% in test [2]; 70.2% in test [3]; 81.8% in test [4]; 43.2% in test [5]; 96.1% in test [6]. Moreover, the growth is 75% in test [7]; 69.4% in [8]; 15.6% in [9]; 80.5% in test [10]; 106% in test [11]; 110% in test [12]. The growth was 85.8% in test [13]; 41.8% in test [14]; 95.3% in test [15]; 93.1% in test [16]; 91.3% in test [17].

`Cc1sc2nc3[nH]/c(=C\c4ccc(Cl)cc4)c(=O)n3c(=O)c2c1C`: the growth in test [1] is 98.1%; in test [2] it was 103%; in test [3], 102%; in [5], 105%; in test [6], 99.5%; in [7] it was 90.2%. Also, the growth in test [8] was 94.1%; in test [9], 86.6%; in test [10] it was 97.1%; in [12], 81.7%; in test [13], 105%; in test [18], 105%. Moreover, the growth in [14] was 107%; in [15] it was 107%; in test [16] it was 111%; in [17], 107%.

Regarding `COc1ccc(/C=N\NC(=O)c2ccncc2)cc1O`, the growth in test [1] is 96.7%; in test [2], 77.8%; in test [3] it was 102%; in test [4] it was 102%; in test [5] it was 90.4%; in test [6] it was 108%. The growth in test [7] was 99.3%; in [8] it was 95.6%; in test [9], 95.7%; in test [10] it was 104%; in test [11], 98.5%; in test [12], 110%. The growth in [13] is 87.8%; in [18] it was 87.8%; in test [14], 98.4%; in test [15] it was 104%; in test [16], 110%; in test [17], 102%.

As to `O=C(CCCN1CCOCC1)Nc1ccc(Cn2nnc3c2C(=O)c2nnn(Cc4ccc(NC(=O)CCCN5CCOCC5)cc4)c2C3=O)cc1`, the growth was -40.7% (active) in test [1]; 103% in test [2]; 116% in test [3]; 97.9% in test [4]; 88.6% in test [5]; 102% in test [6]. Also, the growth was -3.08% (active) in [7]; -21.5% (active) in test [8]; 10.6% in test [9]; 37.5% in test [10]; 121% in test [12]; -65.7% (active) in test [13]. In addition, the growth in test [18] is 92.1%; in [14], 3.22% (active); in [15], -1.11% (active); in test [16] it was 101%; in test [17], 102%.

Consider `COc1ccc2nc3cc(Cl)ccc3c(N3CCN(c4nccc(NCc5ccccc5)n4)CC3)c2c1`, for which the growth in [1] was 76%; in test [2], 45.9%; in test [3], 62.6%; in [4] it was 68.5%; in [5] it was 62.2%; in test [7], 0.798% (active). Moreover, the growth in test [8] was 5.21% (active); in test [9], 20.9%; in test [10], 63.2%; in test [11], 71.4%; in test [12], 106%; in test [13], 67.3%. Besides, the growth is 98.1% in test [18]; 92% in test [14]; 63.3% in test [15]; 83.3% in [16]; 78.5% in test [17].

Take `COc1ccc2nc3cc(Cl)ccc3c(N3CCN(c4ccnc(N5CCN(C)CC5)n4)CC3)c2c1`: the growth in test [1] was 36.9%; in test [2], 51.2%; in test [3], 8.16% (active); in test [4] it was 36.9%; in test [5] it was 49.7%; in test [6], 68.1%. The growth in test [7] was -27.9% (active); in [8], -24% (active); in [9] it was -26.9% (active); in test [10], 11.2%; in test [11], 41.2%; in test [13] it was 46.2%. The growth was 87.2% in test [18], 72.9% in test [14], -39.4% (active) in test [15] and 106% in test [16].

For the compound `CCC(C)[C@@H]1NC(=O)[C@@H]2CCCN2C(=O)[C@H](Cc2ccccc2)NC(=O)[C@@H]2CCCN2C(=O)[C@H](Cc2ccccc2)NC(=O)[C@@H]2CCCN2C(=O)[C@H](Cc2ccccc2)NC1=O` (some centres undefined), the growth in test [1] is 102%; in [2] it was 105%; in test [3] it was 104%; in [4], 103%; in [5] it was 94.1%; in [6] it was 108%. Also, the growth in test [7] was 92.7%; in test [8], 89.7%; in test [9], 83.7%; in [10], 85.7%; in test [11], 113%; in test [13] it was 106%. Also, the growth was 103% in test [18]; 120% in [14]; 126% in test [15]; 106% in test [16]; 112% in test [17].

Take `COc1ccc2nc3cc(Cl)ccc3c(N3CCN(c4ccnc(N5CCOCC5)n4)CC3)c2c1`: the growth is 32.3% in test [1]; 57.2% in test [2]; 63.7% in test [3]; 27.4% in test [4]; 59.7% in test [5]; 60.6% in test [6]. The growth in [7] was -18.4% (active); in test [10], 11.3%; in [11], 59.2%; in test [12], 83.8%; in [13], 55.6%; in test [14] it was 77.8%. Further, the growth in test [15] was 4.76% (active); in test [16], 99.2%; in test [17] it was 73.2%.

`CSc1nc(NCCCNc2ccnc3cc(Cl)ccc23)cc(-c2ccccc2)n1`: the growth in test [1] is 79.5%; in [2] it was 42.3%; in test [3] it was 75.7%; in test [4], 92.2%; in [5], 54.1%; in test [6], 40.2%. The growth in [7] is 47%; in test [10] it was 7.4% (active); in test [11], 81.7%; in test [12], 95%; in [13] it was 66.6%; in test [18] it was 82.3%. In addition, the growth was 67% in test [14], 72.3% in [15], 65% in [16] and 67.5% in [17].
